Screening data as filed in PubChem.
KDM4E inh – qHTS Assay for Inhibitors of Human Jumonji Domain Containing 2E (JMJD2E); JMJD2E catalytic domain, FDH-coupled NADH fluorescence (FDH is formaldehyde dehydrogenase); Potency, µM (top dose mostly 57.1 µM), for the others: top-dose activity change, negative = inhibition, actives largely listed as inhibitors; 230,000 tested, 1.6% active; active means well fitted inhibition curve with a large enough effect, not every such curve was filed as active; inconclusive means small, poorly fitted or top-dose-only effect, or another doubt; inactive means no such curve, though single readings can be large or run the other way;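 further: potency means the concentration at half of the fitted maximal effect; 0% = wells with enzyme and -100% = buffer wells without enzyme; nearly all actives have a fitted effect of over 50% in size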
Target sequence (B2RXH2 1-337 limits assumed): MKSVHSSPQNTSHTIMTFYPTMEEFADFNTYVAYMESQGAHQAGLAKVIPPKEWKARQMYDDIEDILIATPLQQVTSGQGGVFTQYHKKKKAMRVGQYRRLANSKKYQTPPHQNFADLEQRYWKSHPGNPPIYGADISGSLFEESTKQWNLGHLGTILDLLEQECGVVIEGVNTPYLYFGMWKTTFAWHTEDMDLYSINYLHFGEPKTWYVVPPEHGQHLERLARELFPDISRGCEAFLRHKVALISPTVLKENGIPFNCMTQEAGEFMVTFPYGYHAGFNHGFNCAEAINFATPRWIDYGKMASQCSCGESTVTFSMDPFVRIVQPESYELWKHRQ
Tau fibril FP – qHTS for Inhibitors of Tau Fibril Formation, Fluorescence Polarization; Microtubule-associated protein tau (Homo sapiens), P10636; 280,000 tested, 0.39% active; Potency, µM (series often up to 57.7 µM), inactives show top-dose activity, negative = inhibition, actives largely listed as inhibitors; K18 P301L tau heparin fibrillization, Alexa594 FP, 6 h; further: potency means the concentration at half of the fitted maximal effect; nearly all actives have a fitted effect of over 55% in size
Target sequence (P10636 561-689 P618L limits assumed): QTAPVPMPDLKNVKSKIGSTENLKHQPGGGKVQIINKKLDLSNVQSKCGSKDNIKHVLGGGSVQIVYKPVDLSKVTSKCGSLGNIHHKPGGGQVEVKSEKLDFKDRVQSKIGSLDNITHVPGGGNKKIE
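Compound effects on tau fibrillization are measured by Alexa 594 fluorescence polarization (ex 555, em 632 nm). K18 P301L tau is used at 15 uM with 0.24 uM labeled tracer, and 20 uM heparin induces aggregation over 6 hr at 37 C.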
Sfp inh – qHTS Assay for Inhibitors of Bacillus subtilis Sfp phosphopantetheinyl transferase (PPTase). 4'-phosphopantetheinyl transferase ffp (Bacillus subtilis), Q9F4F7. Biochemical Sfp PPTase activity, qHTS. AID 1490, 2009. 310,000 tested, 3.5% active. Potency, µM, for inactives: largest response in the series, negative = inhibition, hits mostly inhibitors;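 further: the enzyme is Sfp with the accession as filed and its product quenches rhodamine fluorescence; potency means the concentration at half of the fitted maximal effect; 0% = enzyme reaction without inhibitor and -100% = no enzyme wells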
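Fluorescence-quenching assay: 15 nM Sfp-PPTase preincubated 15 min at room temperature with compound, then 5 uM rhodamine-CoA and 12.5 uM BHQ-2-labelled YbbR peptide added. Fluorescence (ex 525/em 598 nm) read at start and after 30 min; difference gives rate.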
FBPA coupling cs – qHTS Assay for Inhibitors of Fructose-1,6-bisphosphate Aldolase from Giardia Lamblia: Coupling assay counterscreen | coupling enzyme system counterscreen, AmpLite Red fluorescence | activity change, negative = inhibition, % at 58.2 µM, hits read low | 290,000 tested, 0.67% active | AID 2472, 2010; in the data active means activity change below about -30%
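Activity here indicates interference with the coupling reaction, not aldolase inhibition. Compounds at 57.5 uM final met coupling enzymes for 10 min at RT; substrate and AmpLite Red detection followed, with a 525/598 nm fluorescence read after 20 min.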
Tau ThT inhib – qHTS for Inhibitors of Tau Fibril Formation, Thioflavin T Binding; recombinant tau K18 P301L, heparin-induced fibrillization, ThT fluorescence; Potency, µM (titrated, usually from 57.4 µM), for the others: top-dose activity, negative = inhibition, actives largely listed as inhibitors; AID 1460, 2008; 270,000 tested, 2.1% active; Microtubule-associated protein tau (Homo sapiens), P10636; further: potency means the concentration at half of the fitted maximal effect; nearly all actives have a fitted effect of over 55% in size
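Heparin-induced (20 uM) aggregation of recombinant human K18 P301L tau, 15 uM unlabeled with 0.24 uM labeled, pH 7 acetate buffer, 6 hr at 37 C with compound. Fibrils quantified by 30 uM ThT fluorescence after 1 hr ambient incubation.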
Tau fluor counter – Counterscreen qHTS for Inhibitors of Tau Fibril Formation, Fluorescence Polarization; AID 1463, 2008; Potency, µM (doses to about 57.7 µM), for the others: at the highest dose activity change, negative = decrease; 280,000 tested, 0.93% active; tau K18 P301L (four-repeat tau fragment) Alexa594 fluorescence, heparin fibrillization; further: potency means the concentration at half of the fitted maximal effect; nearly all actives have a fitted effect of over 55% in size
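Human K18 P301L tau (15 uM unlabeled plus 0.24 uM Alexa 594-labeled, final) in 100 mM sodium acetate pH 7 was mixed with compound and 20 uM heparin and incubated 6 hr at 37 C.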
Starred values were filed as active, the others as inactive; ? = inconclusive; . = no result shown; ! = not active in a repeat; [ ] = another dose, or the depositor's remark. An excerpt weighted towards active compounds, which were near 5.3% of everything screened. Unless noted, the call rests on the fitted dose curve; in most records, active means well fitted curve in the direction sought with a large enough effect; inconclusive means small, poorly fitted or top-dose-only effect, or another doubt; inactive means no such curve, though single readings can be large; an effect the other way counts as inactive or inconclusive. Unless noted, on the % scale 0 is the no-effect control and ±100 the full control effect.

SMILES	KDM4E inh	Tau fibril FP	Sfp inh	FBPA coupling cs	Tau ThT inhib	Tau fluor counter
O=c1[nH]c(O)c(/C=C2\C=NN=C2c2ccccc2)c(=O)[nH]1	-8%	-8%	50µM*	2	?	-11%
COc1cc(C=C(C#N)C#N)cc(O)c1O	11µM*	0%	.	.	?	-24%
O=C(O)CCn1cc(C=C2C(=O)NC(=O)NC2=O)c(-c2ccc(Br)cc2)n1	?	-5%	?	10	?	-5%
COCCCn1c(N)c(C(=O)NCc2ccco2)c2nc3ccccc3nc21	?	-14%	22µM*	-35*	?	?
CN1/C(=C\C=C2C(=O)NC(=S)NC2=O)C(C)(C)c2ccccc21	-5%	?	-11%	-4	20%	?
CCC(C)C(=O)OC1C(O)C2C(CN3CC(C)CCC3[C@]2(C)O)C2C[C@]34O[C@@]5(O)C(OC(=O)C(C)(O)CC)CCC3(C)C5C(OC(C)=O)C(OC(C)=O)C4[C@@]21O (stereo not given in full)	7%	2%	3%	1	1%	0%
c1cncc(CNC2CCCC2)c1	22µM*	2%	-1%	1	-1%	3%
CCCCn1c(N)c(C(=O)NCCN2CCOCC2)c2nc3ccccc3nc21	?	3%	-5%	-13	0%	-16%
N#Cc1ccc(CN2CC[C@@]3(CCCNC3)C2)cc1	.	.	5%	-1	.	.
CN1C(=O)NC(=O)/C(=C/c2ccc(C(=O)O)cc2)C1=O	-10%	4%	45µM*	0	.	?
Cc1cc(SCc2sc(-c3ccc(C(F)(F)F)c(F)c3)nc2C)ccc1OCC(=O)O	-14%	-9%	-21%	2	?	-1%
CC(=O)[C@@H]1CC[C@H]2[C@@H]3CC[C@@H]4CC(=O)CC[C@]4(C)[C@H]3CC[C@]12C	.	-1%	8%	.	-8%	-11%
NCCCCC(NC(CCc1ccccc1)C(=O)O)C(=O)N1CCCC1C(=O)O (stereo not given)	8%	?	-7%	5	-1%	-8%
CC1(C)C2C[C@@H](O)[C@]3(C)C(CC[C@@]4(C)[C@H](c5ccoc5)C[C@H]5O[C@]543)[C@@]2(C)[C@@H](O)C[C@H]1O (stereo not given in full)	4%	0%	-24%	-1	-4%	0%
CCc1ccc(N2NC(=O)/C(=C/C=C/c3ccco3)C2=O)cc1	1%	?	4%	3	8.9µM*	10µM*[quencher]
Cc1cc(/C=C2/C(=O)NC(=O)N(C)C2=O)c(C)n1-c1ccccc1	-5%	-6%	0%	2	-12%	0%
C=CCNC(=S)/N=C/c1c(O)[nH]c(=O)[nH]c1=O	2.5µM*	?	45µM*	-2	?	-13%
O=c1ccc2cc(O[C@H]3OC(CO)C(O)C(O)C3O)c(O)cc2o1 (stereo not given in full)	?	-4%	-3%	2	0%	-4%
CC(CN)CC(=O)O (stereo not given)	.	-16%	12%	.	-3%	-6%
COC(=O)COc1ccc(/C=C2\C(=O)NC(=S)N(c3ccc(C)cc3)C2=O)cc1OC	.	.	40µM*	5	.	.
O=C(NCCSc1c(-c2ccccc2)[nH]c2ccccc12)c1ccc(S(=O)(=O)N2CCOCC2)cc1	.	?	.	.	-9%	6.3µM*[quencher]
O=S1(=O)CCN(CCc2c[nH]c3ccccc23)CC1	5%	8%	24%	0	0%	2%
CCN1C[C@]2(C)CC[C@H](OC)[C@@]34[C@H]1C1(OCO[C@@]15C[C@H](OC)C1C[C@]3(O)C5[C@H]1OC)[C@@H](O)[C@H]24	8%	2%	8%	2	-2%	-2%
C[C@H]1[C@@H](O)[C@@H](C)/C=C\C=CCC\C=C/C=C\C=C/C=C[C@@H](O[C@H]2O[C@@H](C)[C@@H](O)[C@@H](N)[C@@H]2O)C[C@@H]2O[C@@](O)(C[C@@H](O)[C@H]2C(=O)O)C[C@@H](O)[C@@H](O)CC[C@@H](O)C[C@@H](O)C[C@@H](O)CC(=O)O[C@H]1C	-22%[25.5 µM]	.	18%	1	.	.
CCCCN1C(=O)/C(=C\c2ccco2)C(=O)N(CCc2ccccc2)C1=O	-6%	1%	?	0	?	-9%
SMILES	KDM4E inh	Tau fibril FP	Sfp inh	FBPA coupling cs	Tau ThT inhib	Tau fluor counter
CN1C(=O)NC(=O)/C(=C\c2ccc([N+](=O)[O-])o2)C1=O	?	?	40µM*	-19	28µM*	-21%
CC(C)[C@H](CO)Nc1nc(Nc2cccc(Cl)c2)c2ncn(C(C)C)c2n1	?	?	14%	0	?	?
C=CCn1c(O)c(/C(C)=N/NC(=S)Nc2ccccc2)c(=O)[nH]c1=O	?	-7%	35µM*	2	?	?
O=C1NC(=O)C(=Cc2ccccc2Oc2ccc(F)cc2)C(=O)N1	-13%	3%	45µM*	0	?	-4%
CCC(C)NC(=O)c1c(N)n(CCCOC)c2nc3ccccc3nc12 (stereo not given)	?	1%	2%	-34*	?	?
COc1cc2c3cc1Oc1c(OC)c(OC)cc4c1[C@@H](Cc1ccc(OC(=O)c5ccc([N+](=O)[O-])cc5)c(c1)Oc1ccc(cc1)C[C@@H]3N(C)CC2)N(C)CC4	.	.	?	-6	.	.
CC(C)c1ccc(N2C(=O)NC(=O)/C(=C/C=C/c3ccco3)C2=O)cc1	-17%	14µM*	-12%	3	14µM*	-29%
Fc1ccccc1N1CCN(Cc2c(F)cccc2F)CC1	20µM*	6%	?	1	-5%	-3%
O=S1(=O)N(CCN2CC=C(c3c[nH]c4cc(F)ccc34)CC2)c2cccc3c2N1CCC3	16µM*	12%	.	.	?	8.9µM*[quencher]
CN1CCC(c2c[nH]c3ccc(O)cc23)CC1	-2%	?	21%	-9	-6%	?
CC(C)c1ccc(NC(=O)c2ccc(F)c(S(=O)(=O)N3CCc4ccccc4C3)c2)cc1	.	?	.	.	-6%	-23%
CN1C(=O)C(=Cc2ccc(N(C)C)c([N+](=O)[O-])c2)C(=O)N(C)C1=O	6%	-10%	56µM*	-3	?	-27%
C/C=C/C/C=C/CCC(=O)[C@H]1O[C@H]1C(N)=O	.	?	7%	.	?	-19%
